# From article PMC7862700, “An all-to-all approach to the identification of sequence-specific readers for epigenetic DNA modifications on cytosine”
# How the values were obtained:
# Assay in all cases: DAPPL (digital affinity profiling via proximity ligation, sequencing); 10 mM Tris-HCl pH 7.5, 50 mM NaCl, 1 mM DTT, 4% glycerol, room temperature, 30 min; GST-TFs on glutathione beads, 16-mer random dsDNA library, 0.1% formaldehyde crosslink after washing; high values mean tight binding
# FEV = molecular target: T1, FEV (Homo sapiens, UniProt Q99581 1-238); settings: protein: recombinant; tags: N-terminal GST; dsDNA, one strand shown
# T1 sequence: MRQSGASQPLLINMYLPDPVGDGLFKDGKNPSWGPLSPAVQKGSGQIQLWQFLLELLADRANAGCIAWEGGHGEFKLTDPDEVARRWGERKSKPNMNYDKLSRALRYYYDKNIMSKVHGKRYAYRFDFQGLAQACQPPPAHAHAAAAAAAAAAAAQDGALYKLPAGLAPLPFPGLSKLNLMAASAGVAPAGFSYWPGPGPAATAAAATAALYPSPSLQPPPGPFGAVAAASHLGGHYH
# In short: (§1)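 Pools of DNA-barcoded human transcription factors, expressed in yeast as GST fusions on glutathione beads and combined with a tag-only sample, were incubated with 200 nmole of a 16-mer random double-stranded DNA library. Incubation took 30 min at room temperature in Tris/NaCl/DTT/glycerol buffer and was followed by washing, 0.1% formaldehyde crosslinking, proximity ligation (BsaI/T4 ligase, 1 h, 37 °C), PCR amplification and sequencing on an Illumina NextSeq500. Binding signal is the ratio of a hexamer's read frequency for a factor to its frequency for the tag-only sample.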
# ETV5 = ETV5 (Homo sapiens, UniProt P41161 1-510); settings: protein: recombinant; tags: N-terminal GST; dsDNA, one strand shown
# ETV5, sequence (P41161 whole entry): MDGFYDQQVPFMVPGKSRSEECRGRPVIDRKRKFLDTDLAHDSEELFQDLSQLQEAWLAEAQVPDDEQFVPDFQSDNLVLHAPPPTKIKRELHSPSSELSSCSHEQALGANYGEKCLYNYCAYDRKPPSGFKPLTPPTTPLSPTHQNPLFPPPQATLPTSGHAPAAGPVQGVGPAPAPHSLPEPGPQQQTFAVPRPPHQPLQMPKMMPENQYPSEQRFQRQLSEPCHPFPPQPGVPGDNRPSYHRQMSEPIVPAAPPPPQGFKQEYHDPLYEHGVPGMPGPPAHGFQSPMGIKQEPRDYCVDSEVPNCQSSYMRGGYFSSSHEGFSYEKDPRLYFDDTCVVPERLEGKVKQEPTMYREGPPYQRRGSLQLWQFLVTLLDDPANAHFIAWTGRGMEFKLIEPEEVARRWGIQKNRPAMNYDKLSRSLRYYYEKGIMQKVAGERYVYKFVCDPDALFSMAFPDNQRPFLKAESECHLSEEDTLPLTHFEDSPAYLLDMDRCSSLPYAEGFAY
# In short: as §1
# HSF1 = HSF1 (Homo sapiens, UniProt Q00613 1-529); settings: protein: recombinant; tags: N-terminal GST; chain copies: 3; dsDNA, one strand shown
# HSF1, sequence (Q00613 whole entry): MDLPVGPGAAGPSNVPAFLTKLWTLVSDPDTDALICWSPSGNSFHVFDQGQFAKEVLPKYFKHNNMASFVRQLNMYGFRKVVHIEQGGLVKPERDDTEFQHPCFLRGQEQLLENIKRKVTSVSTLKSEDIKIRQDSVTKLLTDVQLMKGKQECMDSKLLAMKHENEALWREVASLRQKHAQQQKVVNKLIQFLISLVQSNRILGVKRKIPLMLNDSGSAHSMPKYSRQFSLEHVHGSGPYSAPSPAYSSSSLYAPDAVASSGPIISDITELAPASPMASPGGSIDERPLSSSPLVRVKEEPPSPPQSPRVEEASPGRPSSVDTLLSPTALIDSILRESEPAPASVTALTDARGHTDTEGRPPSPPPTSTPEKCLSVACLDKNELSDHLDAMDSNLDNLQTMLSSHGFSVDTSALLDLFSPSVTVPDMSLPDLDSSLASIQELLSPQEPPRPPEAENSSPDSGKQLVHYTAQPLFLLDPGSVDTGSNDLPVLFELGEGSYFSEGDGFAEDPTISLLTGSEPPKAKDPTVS
# In short: as §1
# SPIC = molecular target: T2, SPIC (Homo sapiens, UniProt Q8N5J4 1-248); settings: protein: recombinant; tags: N-terminal GST; dsDNA, one strand shown
# T2 sequence: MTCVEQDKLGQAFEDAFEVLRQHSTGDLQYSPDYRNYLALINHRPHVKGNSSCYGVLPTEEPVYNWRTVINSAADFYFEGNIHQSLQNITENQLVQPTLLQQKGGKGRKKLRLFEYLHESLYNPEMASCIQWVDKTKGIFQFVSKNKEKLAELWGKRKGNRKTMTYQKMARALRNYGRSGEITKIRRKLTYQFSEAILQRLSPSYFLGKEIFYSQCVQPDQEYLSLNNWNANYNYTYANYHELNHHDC
# In short: as §1
# ELF4 = ELF4 (Homo sapiens, UniProt Q99607 1-663); settings: protein: recombinant; tags: N-terminal GST; dsDNA, one strand shown
# ELF4, sequence (Q99607 whole entry): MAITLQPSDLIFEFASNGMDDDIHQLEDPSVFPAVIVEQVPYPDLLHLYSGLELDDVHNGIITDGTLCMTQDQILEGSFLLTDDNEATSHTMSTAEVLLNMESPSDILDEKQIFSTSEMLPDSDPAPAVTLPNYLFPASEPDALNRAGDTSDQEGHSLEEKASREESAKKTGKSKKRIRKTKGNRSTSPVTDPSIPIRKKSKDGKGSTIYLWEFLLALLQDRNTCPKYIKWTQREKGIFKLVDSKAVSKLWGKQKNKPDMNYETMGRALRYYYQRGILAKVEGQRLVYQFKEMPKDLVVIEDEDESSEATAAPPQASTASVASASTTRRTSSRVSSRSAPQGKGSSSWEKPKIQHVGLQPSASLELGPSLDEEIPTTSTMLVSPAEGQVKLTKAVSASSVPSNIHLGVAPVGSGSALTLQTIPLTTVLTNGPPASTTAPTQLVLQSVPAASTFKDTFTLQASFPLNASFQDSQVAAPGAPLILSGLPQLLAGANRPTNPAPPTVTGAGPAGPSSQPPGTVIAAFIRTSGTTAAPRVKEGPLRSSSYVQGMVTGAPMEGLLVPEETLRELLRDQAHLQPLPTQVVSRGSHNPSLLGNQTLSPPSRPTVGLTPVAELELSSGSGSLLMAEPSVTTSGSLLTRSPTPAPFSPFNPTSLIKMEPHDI
# In short: as §1
# ELK4 = molecular target: T3, ELK4 (Homo sapiens, UniProt P28324-2 1-405); settings: protein: recombinant; tags: N-terminal GST; dsDNA, one strand shown
# T3 sequence: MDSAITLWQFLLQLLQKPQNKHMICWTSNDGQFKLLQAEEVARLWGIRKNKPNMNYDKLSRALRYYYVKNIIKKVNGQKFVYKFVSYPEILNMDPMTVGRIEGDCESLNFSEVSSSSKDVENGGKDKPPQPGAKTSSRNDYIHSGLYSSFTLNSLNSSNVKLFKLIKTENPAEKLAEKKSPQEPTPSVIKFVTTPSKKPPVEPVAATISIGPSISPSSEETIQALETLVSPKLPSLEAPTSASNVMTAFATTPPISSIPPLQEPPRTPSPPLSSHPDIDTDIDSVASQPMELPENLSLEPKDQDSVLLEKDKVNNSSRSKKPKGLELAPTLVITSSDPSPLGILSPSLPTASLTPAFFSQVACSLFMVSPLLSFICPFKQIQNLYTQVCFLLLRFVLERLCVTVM
# In short: as §1
# ETV2 = molecular target: T4, ETV2 (Homo sapiens, UniProt O00321 1-342); settings: protein: recombinant; tags: N-terminal GST; dsDNA, one strand shown
# T4 sequence: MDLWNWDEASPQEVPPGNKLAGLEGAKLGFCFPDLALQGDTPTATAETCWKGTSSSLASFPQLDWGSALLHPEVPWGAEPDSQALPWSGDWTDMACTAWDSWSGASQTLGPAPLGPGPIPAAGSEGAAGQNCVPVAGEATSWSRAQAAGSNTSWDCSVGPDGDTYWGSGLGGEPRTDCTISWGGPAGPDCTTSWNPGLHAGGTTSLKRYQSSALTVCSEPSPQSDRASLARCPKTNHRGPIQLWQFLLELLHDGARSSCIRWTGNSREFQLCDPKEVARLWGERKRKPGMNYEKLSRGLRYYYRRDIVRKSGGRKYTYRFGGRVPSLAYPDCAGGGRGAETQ
# In short: as §1
# ELF3 = molecular target: T5, ELF3 (Homo sapiens, UniProt P78545 1-371); settings: protein: recombinant; tags: N-terminal GST; dsDNA, one strand shown
# T5 sequence: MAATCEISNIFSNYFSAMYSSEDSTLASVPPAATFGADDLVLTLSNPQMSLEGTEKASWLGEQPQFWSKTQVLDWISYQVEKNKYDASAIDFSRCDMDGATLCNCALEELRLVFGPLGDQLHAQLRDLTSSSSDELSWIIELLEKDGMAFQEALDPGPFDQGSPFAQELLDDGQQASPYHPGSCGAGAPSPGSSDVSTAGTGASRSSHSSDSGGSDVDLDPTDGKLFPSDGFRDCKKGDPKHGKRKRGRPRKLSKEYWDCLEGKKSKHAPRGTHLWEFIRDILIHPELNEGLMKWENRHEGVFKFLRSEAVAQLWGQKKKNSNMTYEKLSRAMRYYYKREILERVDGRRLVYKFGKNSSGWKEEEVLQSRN
# In short: as §1
# CRX = CRX (Homo sapiens, UniProt O43186 1-299); settings: protein: recombinant; tags: N-terminal GST; dsDNA, one strand shown
# CRX, sequence (O43186 whole entry): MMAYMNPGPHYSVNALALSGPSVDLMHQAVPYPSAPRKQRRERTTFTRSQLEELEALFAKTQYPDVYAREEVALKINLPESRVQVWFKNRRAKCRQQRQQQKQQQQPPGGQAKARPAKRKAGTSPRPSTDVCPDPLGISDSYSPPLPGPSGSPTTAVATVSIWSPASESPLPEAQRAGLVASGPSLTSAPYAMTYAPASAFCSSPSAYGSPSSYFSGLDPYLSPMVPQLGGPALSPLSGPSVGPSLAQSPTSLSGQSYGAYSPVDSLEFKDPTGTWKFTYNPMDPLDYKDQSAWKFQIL
# In short: as §1
# ETV1 = ETV1 (Homo sapiens, UniProt P50549 1-477); settings: protein: recombinant; tags: N-terminal GST; dsDNA, one strand shown
# ETV1, sequence (P50549 whole entry): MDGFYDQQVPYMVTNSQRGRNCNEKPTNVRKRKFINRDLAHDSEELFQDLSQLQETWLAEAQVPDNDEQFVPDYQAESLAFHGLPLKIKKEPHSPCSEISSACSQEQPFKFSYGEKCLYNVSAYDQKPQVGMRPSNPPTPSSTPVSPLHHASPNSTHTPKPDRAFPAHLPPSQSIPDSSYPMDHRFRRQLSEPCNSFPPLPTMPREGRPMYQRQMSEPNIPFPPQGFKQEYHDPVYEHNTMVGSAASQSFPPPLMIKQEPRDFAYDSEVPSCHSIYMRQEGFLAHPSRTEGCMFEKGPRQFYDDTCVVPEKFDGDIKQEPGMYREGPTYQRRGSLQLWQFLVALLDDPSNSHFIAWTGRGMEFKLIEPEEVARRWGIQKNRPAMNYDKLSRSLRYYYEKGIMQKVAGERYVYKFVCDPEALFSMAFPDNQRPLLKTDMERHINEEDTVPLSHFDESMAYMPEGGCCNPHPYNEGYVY
# In short: as §1
# ERF = molecular target: T6, ERF (Homo sapiens, UniProt P50548 1-548); settings: protein: recombinant; tags: N-terminal GST; dsDNA, one strand shown
# T6 sequence: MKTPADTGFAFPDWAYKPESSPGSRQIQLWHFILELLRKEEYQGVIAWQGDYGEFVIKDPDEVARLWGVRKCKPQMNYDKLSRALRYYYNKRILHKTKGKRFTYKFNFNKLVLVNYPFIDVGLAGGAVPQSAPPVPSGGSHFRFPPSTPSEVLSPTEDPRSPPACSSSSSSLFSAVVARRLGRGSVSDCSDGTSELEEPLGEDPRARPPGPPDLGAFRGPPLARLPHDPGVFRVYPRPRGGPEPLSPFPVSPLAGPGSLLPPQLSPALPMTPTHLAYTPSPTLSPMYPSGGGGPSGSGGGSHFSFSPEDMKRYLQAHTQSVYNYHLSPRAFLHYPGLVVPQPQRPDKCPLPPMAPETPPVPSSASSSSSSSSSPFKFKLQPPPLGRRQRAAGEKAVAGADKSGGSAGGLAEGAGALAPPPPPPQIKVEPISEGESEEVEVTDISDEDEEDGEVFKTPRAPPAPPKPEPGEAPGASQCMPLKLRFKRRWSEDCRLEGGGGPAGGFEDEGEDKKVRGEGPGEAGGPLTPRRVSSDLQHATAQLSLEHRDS
# In short: as §1
# ETV3L = molecular target: T7, ETV3L (Homo sapiens, UniProt Q6ZN32 1-361); settings: protein: recombinant; tags: N-terminal GST; dsDNA, one strand shown
# T7 sequence: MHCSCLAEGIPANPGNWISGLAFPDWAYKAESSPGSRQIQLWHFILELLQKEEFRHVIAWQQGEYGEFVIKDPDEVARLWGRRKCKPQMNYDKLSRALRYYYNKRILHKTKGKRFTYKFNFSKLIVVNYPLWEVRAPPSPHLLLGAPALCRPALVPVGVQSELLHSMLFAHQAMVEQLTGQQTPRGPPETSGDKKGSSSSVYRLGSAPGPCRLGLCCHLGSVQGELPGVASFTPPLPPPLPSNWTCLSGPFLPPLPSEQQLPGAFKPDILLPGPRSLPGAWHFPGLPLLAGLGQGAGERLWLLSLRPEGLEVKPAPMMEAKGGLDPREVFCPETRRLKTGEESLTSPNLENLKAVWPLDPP
# In short: as §1
# ETS2 = molecular target: T8, ETS2 (Homo sapiens, UniProt P15036 1-469); settings: protein: recombinant; tags: N-terminal GST; dsDNA, one strand shown
# T8 sequence: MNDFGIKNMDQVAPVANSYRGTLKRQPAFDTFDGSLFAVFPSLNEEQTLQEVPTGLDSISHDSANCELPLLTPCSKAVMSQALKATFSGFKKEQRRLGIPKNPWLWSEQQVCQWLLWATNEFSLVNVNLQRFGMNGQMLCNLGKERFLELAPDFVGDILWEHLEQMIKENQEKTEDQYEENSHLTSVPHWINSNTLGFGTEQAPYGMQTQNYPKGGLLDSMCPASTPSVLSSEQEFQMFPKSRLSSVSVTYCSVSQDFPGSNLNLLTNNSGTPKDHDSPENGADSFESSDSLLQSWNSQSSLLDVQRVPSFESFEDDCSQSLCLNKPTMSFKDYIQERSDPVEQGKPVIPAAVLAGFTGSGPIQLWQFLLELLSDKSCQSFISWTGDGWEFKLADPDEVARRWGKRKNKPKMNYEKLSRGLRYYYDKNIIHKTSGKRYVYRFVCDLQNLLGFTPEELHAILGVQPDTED
# In short: as §1
# SPDEF = molecular target: T9, SPDEF (Homo sapiens, UniProt O95238 1-335); settings: protein: recombinant; tags: N-terminal GST; dsDNA, one strand shown
# T9 sequence: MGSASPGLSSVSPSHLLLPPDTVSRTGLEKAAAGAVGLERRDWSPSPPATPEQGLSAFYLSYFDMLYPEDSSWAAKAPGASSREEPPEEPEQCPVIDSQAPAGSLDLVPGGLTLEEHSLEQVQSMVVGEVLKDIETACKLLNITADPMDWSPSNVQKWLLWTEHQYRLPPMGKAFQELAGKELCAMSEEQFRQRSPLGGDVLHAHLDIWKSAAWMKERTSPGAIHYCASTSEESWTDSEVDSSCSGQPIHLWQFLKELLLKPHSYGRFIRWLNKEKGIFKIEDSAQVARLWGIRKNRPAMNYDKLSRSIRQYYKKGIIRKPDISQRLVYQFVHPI
# In short: as §1
# ETV7 = molecular target: T10, ETV7 (Homo sapiens, UniProt Q9Y603 1-341); settings: protein: recombinant; tags: N-terminal GST; dsDNA, one strand shown
# T10 sequence: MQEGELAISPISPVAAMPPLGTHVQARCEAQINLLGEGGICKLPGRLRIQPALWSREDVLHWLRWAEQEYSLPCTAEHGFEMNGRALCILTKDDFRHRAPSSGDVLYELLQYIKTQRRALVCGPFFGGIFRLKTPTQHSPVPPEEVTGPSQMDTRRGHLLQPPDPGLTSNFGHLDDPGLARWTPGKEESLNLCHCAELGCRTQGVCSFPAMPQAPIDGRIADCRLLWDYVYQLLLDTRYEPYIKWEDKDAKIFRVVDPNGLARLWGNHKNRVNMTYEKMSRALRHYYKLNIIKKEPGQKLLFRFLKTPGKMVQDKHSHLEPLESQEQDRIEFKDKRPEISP
# In short: as §1
# ELF5 = molecular target: T11, ELF5 (Homo sapiens, UniProt Q9UKW6-2 1-255); settings: protein: recombinant; tags: N-terminal GST; dsDNA, one strand shown
# T11 sequence: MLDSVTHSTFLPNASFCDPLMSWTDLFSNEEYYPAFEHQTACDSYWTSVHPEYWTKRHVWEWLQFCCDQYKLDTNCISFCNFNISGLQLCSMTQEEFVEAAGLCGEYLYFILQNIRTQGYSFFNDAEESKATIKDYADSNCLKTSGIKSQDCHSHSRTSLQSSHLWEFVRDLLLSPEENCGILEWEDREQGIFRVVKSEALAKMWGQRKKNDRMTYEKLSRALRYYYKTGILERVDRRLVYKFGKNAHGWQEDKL
# In short: as §1
# ETV3 = molecular target: T12, ETV3 (Homo sapiens, UniProt P41162-2 1-143); settings: protein: recombinant; tags: N-terminal GST; dsDNA, one strand shown
# T12 sequence: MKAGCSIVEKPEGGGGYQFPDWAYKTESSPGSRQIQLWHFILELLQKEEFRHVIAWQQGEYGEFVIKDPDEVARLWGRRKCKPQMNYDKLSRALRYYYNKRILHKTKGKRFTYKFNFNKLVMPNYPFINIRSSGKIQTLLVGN
# In short: as §1
# ETV6 = ETV6 (Homo sapiens, UniProt P41212 1-452); settings: protein: recombinant; tags: N-terminal GST; dsDNA, one strand shown
# ETV6, sequence (P41212 whole entry): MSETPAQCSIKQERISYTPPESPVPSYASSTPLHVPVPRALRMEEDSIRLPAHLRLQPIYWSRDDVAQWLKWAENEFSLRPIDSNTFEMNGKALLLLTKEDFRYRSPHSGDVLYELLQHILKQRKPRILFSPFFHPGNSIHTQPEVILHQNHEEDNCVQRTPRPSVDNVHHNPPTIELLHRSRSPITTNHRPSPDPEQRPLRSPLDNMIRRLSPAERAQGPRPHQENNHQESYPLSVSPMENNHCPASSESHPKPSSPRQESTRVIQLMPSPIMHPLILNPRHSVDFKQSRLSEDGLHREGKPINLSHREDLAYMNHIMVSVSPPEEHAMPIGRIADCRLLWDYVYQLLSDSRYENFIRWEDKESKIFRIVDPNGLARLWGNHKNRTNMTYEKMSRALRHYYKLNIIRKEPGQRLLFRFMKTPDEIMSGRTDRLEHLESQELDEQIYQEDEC
# In short: as §1
sequence,measurement,setting,value
CTCATG,binding signal,FEV,"1.27 fold enrichment (6-mer frequency, TF over GST control)"
same,binding signal,ETV5,"1.28 fold enrichment (6-mer frequency, TF over GST control)"
same,binding signal,HSF1,"1.04 fold enrichment (6-mer frequency, TF over GST control)"
same,binding signal,SPIC,"1.35 fold enrichment (6-mer frequency, TF over GST control)"
same,binding signal,ELF4,"1.19 fold enrichment (6-mer frequency, TF over GST control)"
same,binding signal,ELK4,"1.28 fold enrichment (6-mer frequency, TF over GST control)"
same,binding signal,ETV2,"1.24 fold enrichment (6-mer frequency, TF over GST control)"
same,binding signal,ELF3,"1.2 fold enrichment (6-mer frequency, TF over GST control)"
same,binding signal,CRX,"1.05 fold enrichment (6-mer frequency, TF over GST control)"
same,binding signal,ETV1,"1.29 fold enrichment (6-mer frequency, TF over GST control)"
same,binding signal,ERF,"1.18 fold enrichment (6-mer frequency, TF over GST control)"
same,binding signal,ETV3L,"1.22 fold enrichment (6-mer frequency, TF over GST control)"
same,binding signal,ETS2,"1.21 fold enrichment (6-mer frequency, TF over GST control)"
same,binding signal,SPDEF,"1.18 fold enrichment (6-mer frequency, TF over GST control)"
same,binding signal,ETV7,"1.18 fold enrichment (6-mer frequency, TF over GST control)"
same,binding signal,ELF5,"1.19 fold enrichment (6-mer frequency, TF over GST control)"
same,binding signal,ETV3,"1.22 fold enrichment (6-mer frequency, TF over GST control)"
same,binding signal,ETV6,"1.17 fold enrichment (6-mer frequency, TF over GST control)"
